Test results reported in paper PMC5540273 (PLoS ONE, 2017).

Assays:
Settings in all cases: concentration: 1 μM,replicates: in singlicate; n = 1
TESK1 = test system: TESK1
TGFBR1 = test system: TGFBR1
TGFBR2 = test system: TGFBR2
TIE1 = test system: TIE1
TIE2 = test system: T1, TIE2
T1 construct: gene TEK

TLK1 = test system: TLK1
TLK2 = test system: TLK2
TNIK = test system: TNIK
TNK1 = test system: TNK1
TNK2 = test system: TNK2
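Also: KINOMEscan kinase panel screen.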

Structure (SMILES) | %Inh (TESK1) [%] | %Inh (TGFBR1) [%] | %Inh (TGFBR2) [%] | %Inh (TIE1) [%] | %Inh (TIE2) [%] | %Inh (TLK1) [%] | %Inh (TLK2) [%] | %Inh (TNIK) [%] | %Inh (TNK1) [%] | %Inh (TNK2) [%]
Cl.Nc1n[nH]c2cc(-c3ccccn3)ccc12 [GSK2189892] | 22 | 0 | 0 | 0 | 0 | 0 | 0 | 5 | 0 | 15
O=C(NCC1CC1)c1ccc(-c2cc(C(=O)NC3CC3)ccc2F)cc1 [GW810445] | 0 | 27 | 0 | 0 | 0 | 0 | 0 | 0 | 30 | 0
CC(=O)Nc1nc2cnc(Nc3cc(NC(=O)c4cccc(CC(C)(C)C#N)c4)ccc3C)nc2s1 | 0 | 9 | 0 | 20 | 2 | 0 | 0 | 0 | 7 | 0
CN(c1ccccc1CNc1nc(Nc2ccc3c(c2)CC(=O)N3)ncc1C(F)(F)F)S(C)(=O)=O | 0 | 0 | 16 | 90.6 | 49 | 0 | 0 | 1 | 83 | 53
C[C@@H](Oc1cc(-n2cnc3ccc(-c4ccncc4)cc32)sc1C(N)=O)c1ccccc1Cl [GSK483724] | 37 | 0 | 0 | 41 | 0 | 0 | 0 | 9 | 0 | 25
C[C@@H]1CNc2c(sc3ccc4nc(-c5ccncc5)ccc4c23)C(=O)N1 | 0 | 0 | 48 | 0 | 0 | 0 | 0 | 0 | 22 | 0
Cn1ccc2ncnc(Oc3ccc(NC(=O)Nc4cccc(C(F)(F)F)c4)c(F)c3)c21 | 11 | 0 | 19 | 96.7 | 92.8 | 0 | 2 | 0 | 17 | 0
COc1cc2nccc(Nc3ccc(Oc4ccccc4)cc3)c2cc1OC.Cl [GI261656] | 5 | 2 | 0 | 0 | 0 | 0 | 0 | 0 | 92.8 | 47
Nc1nccc(-c2ccc3c(N)n[nH]c3c2)n1 [GSK1034945] | 2 | – | 0 | 0 | 0 | 14 | 0 | 2 | 0 | 5
CN(c1cccc(CNc2nc(Nc3ccc4c(c3)CC(=O)N4)ncc2C(F)(F)F)c1)S(C)(=O)=O | 0 | 0 | 0 | 75 | 42 | 16 | 3 | 75 | 57 | 67
CN(c1ccc2c(c1)nc(NCc1ccc(F)cc1)n2C)c1ccnc(Nc2ccc(CS(C)(=O)=O)cc2)n1.Cl [GW813244] | 4 | 0 | 2 | 92.2 | 37 | 15 | 10 | 22 | 43 | 0
OCCn1cc(-c2cnc3nnn(Cc4ccc5ncccc5c4)c3n2)cn1 | 0 | 0 | 0 | 0 | 0 | 0 | 0 | 0 | 19 | 0
CC(=O)Nc1ccc(-c2cc3ncnc(SCC(=O)O)c3s2)cc1 | 6 | 7 | 46 | 17 | 6 | 20 | 8 | 16 | 0 | 0
Cc1ccc(C(=O)Nc2ccc(Oc3ccc4nc(NC(=O)C5CC5)cn4c3)c(F)c2)c(=O)n1-c1ccccc1 | 30 | 16 | 0 | 95 | 99.4 | 0 | 0 | 18 | 64 | 0
FC(F)(F)c1cc(Br)cc(Nc2nccc(-c3cnn4ncccc34)n2)c1 [GW810578] | 11 | 27 | 99.3 | 18 | 0 | 0 | 14 | 0 | 36 | 0
NC(=O)c1ccc(-c2cc3ncnc(SCC(=O)O)c3s2)cc1 | 6 | 0 | 40 | 0 | 13 | 5 | 0 | 33 | 0 | 0
CC(=O)c1c(-c2ccncc2)[nH]c(-c2ccncc2)c1C [GW493036] | 25 | 23 | 25 | 0 | 1 | 0 | 0 | 0 | 0 | 19

Structure (SMILES) | %Inh (TESK1) [%] | %Inh (TGFBR1) [%] | %Inh (TGFBR2) [%] | %Inh (TIE1) [%] | %Inh (TIE2) [%] | %Inh (TLK1) [%] | %Inh (TLK2) [%] | %Inh (TNIK) [%] | %Inh (TNK1) [%] | %Inh (TNK2) [%]
Cn1ccc2ncnc(Oc3ccc(NC(=O)Nc4cnn(C(C)(C)C)c4)c(Cl)c3)c21 | 0 | 13 | 5 | 78 | 73 | 17 | 0 | 72 | 0 | 0
CN1CCN(CCNc2nc3cc(Oc4ccc(NC(=O)Nc5cc(C(F)(F)F)ccc5F)cc4)ccc3[nH]2)CC1.Cl.Cl [GW768504] | 0 | 6 | 4 | 89 | 60 | 0 | 2 | 0 | 30 | 0
CSc1nccc(-c2c(-c3ccc(F)cc3)ncn2CCCN2CCOCC2)n1.Cl [SB-217146] | 0 | 0 | 0 | 0 | 0 | 0 | 15 | 0 | 26 | 0
COc1ccc(Nc2nccc(N3CCC(NC(=O)c4cccc(C#N)c4)C3)n2)cc1 (centres unmarked) [GSK1379730] | 46 | 0 | 0 | 16 | 5 | 0 | 0 | 0 | 0 | 11
CS(=O)(=O)c1cccc(CNc2nc(Nc3ccc4c(c3)[C@@H]3C[C@@H]4CNC3=O)ncc2C(F)(F)F)c1 | 0 | 0 | 0 | 83 | 68 | 18 | 0 | 88 | 97.2 | 56
CC(C(=O)NC1CCN(c2ccnc(Nc3ccc(F)cc3)n2)C1)c1ccc(Cl)cc1 (centres unmarked) [GSK1379713] | 26 | 0 | 0 | 12 | 0 | 0 | 0 | 0 | 0 | 0
Cc1cccc(-c2nc(Nc3ccncc3)c3sccc3n2)n1 [GW869641] | 10 | – | 95.6 | 43 | 38 | 0 | 9 | 55 | 26 | 0
CCCC(=O)Nc1n[nH]c2ncccc12 [SB-601436] | 5 | 0 | 0 | 0 | 0 | 0 | 0 | 0 | 0 | 0
Cc1ccc2c(-c3ccnc(Nc4ccc(C(F)(F)F)cc4)n3)cnn2n1 [GW819776] | 0 | 21 | 60 | 0 | 6 | 18 | 17 | 9 | 13 | 0
CS(=O)(=O)Nc1ccc(-c2ccnc3[nH]ccc23)cc1 [GSK993273] | 4 | 0 | 0 | 28 | 3 | 63 | 63 | 32 | 0 | 14
O=C1NCCc2[nH]c(-c3ccncc3)cc21 | 6 | 33 | 44 | 0 | 5 | 31 | 8 | 35 | 15 | 0
Cn1ccc2ncnc(Oc3ccc(NC(=O)Nc4cncc(C(F)(F)F)c4)c(Cl)c3)c21 | 0 | 0 | 0 | 80 | 92.8 | 5 | 0 | 0 | 0 | 0
C[C@@H]1CCN(C(=O)N2CCCC2)C[C@@H]1N(C)c1ncnc2[nH]ccc12 | 16 | 0 | 0 | 22 | 10 | 12 | 0 | 14 | 69 | 0
CCN1CCN(CCCC(=O)Nc2n[nH]c3nc(-c4ccc(O)cc4)c(Br)cc23)CC1 [SB-731579] | 0 | 0 | 0 | 19 | 0 | 8 | 0 | 7 | 34 | 0
O=C(NOCC1CC1)c1cc(Br)c(F)c(F)c1Nc1ccc(I)cc1Cl | 0 | 0 | 0 | 0 | 16 | 47 | 0 | 12 | 0 | 0
Cc1ccc(Nc2ccnc(Nc3ccc4c(c3)CS(=O)(=O)C4)n2)cc1O.Cl [GW579362] | 53 | 82 | 99.4 | 88 | 56 | 30 | 35 | 68 | 85 | 80
Cc1ccc(CC(=O)N2CCc3cc(-c4cn(C)c5ncnc(N)c45)ccc32)cc1 [GSK2634758] | 36 | 0 | 0 | 89 | 48 | 0 | 0 | 1 | 0 | 42
